From PubChem BioAssay AID588342 (National Center for Advancing Translational Sciences (NCATS), 2011)
The whole screen tested about 360,000 compounds, of which about 25,000 (6.9%) were called active. Not shown: some 9% with an inconclusive outcome. Calls follow the shape of the dose curve; as a rule, active = well fitted inhibition curve with a large enough effect; inconclusive = small, poorly fitted or top-dose-only effect; inactive = flat fitted curve, though single readings scatter. Shown is part of a subset that was picked to be rich in actives. Where a call stands in place of a potency, no number is given.

target: Luciferin 4-monooxygenase (Photinus pyralis) (UniProt P08659); experiment: qHTS profiling assay for firefly luciferase inhibitor/activator using purifed enzyme and Km concentrations of substrates (counterscreen for miR-21 project); settings: purified FLuc, luminescence inhibition; series mostly up to 57.5 µM; also: nearly all actives have a fitted effect of over 55% in size
Outline: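 Biochemical qHTS of compounds, final roughly 60 µM downward over six points, against 10 nM purified firefly luciferase using Km concentrations of substrates (10 uM D-luciferin, 10 uM ATP) in Tris acetate pH 7.5 buffer; luminescence output.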
Potency is read from the fitted curve at half-maximal effect.

Chain of Luciferin 4-monooxygenase (Photinus pyralis) (P08659 whole entry, looked up): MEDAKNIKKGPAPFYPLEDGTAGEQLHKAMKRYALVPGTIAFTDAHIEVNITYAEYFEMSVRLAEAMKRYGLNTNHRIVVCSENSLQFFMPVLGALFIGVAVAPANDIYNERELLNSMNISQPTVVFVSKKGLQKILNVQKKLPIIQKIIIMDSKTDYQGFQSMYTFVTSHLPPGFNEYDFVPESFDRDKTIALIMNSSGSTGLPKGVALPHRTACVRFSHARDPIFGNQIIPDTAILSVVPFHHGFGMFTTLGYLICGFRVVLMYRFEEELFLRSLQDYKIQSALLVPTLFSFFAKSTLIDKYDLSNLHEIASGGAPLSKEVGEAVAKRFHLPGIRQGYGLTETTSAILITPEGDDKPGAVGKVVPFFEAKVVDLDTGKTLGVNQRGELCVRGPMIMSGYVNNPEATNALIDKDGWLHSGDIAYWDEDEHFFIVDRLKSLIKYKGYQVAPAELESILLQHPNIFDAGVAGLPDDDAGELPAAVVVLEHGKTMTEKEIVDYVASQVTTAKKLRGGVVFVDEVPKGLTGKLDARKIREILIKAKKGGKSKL

| SMILES | Potency |
| --- | --- |
| COc1ccc(Cl)cc1C(=O)OCC(=O)NCc1cccs1 | inactive |
| O=C(NCCc1c[nH]c2ccccc12)c1cc2ccccc2oc1=O | 16.9 µM (active) |
| CC(=O)c1ccc2c(ccc3ccccc32)c1 | 21.3 µM (active) |
| Cc1cc(C)cc(NC(=O)CCCc2nc(-c3ccccc3Cl)no2)c1 | inactive |
| O=C(NC1CC1)c1cccc(Br)c1 | inactive |
| Cc1cc(/C=C2\SC(=Nc3ccc(N4CCOCC4)cc3)N(C)C2=O)c(C)n1-c1cccnc1 | inactive |
| CN(C)c1ccc(S(=O)(=O)NCC(=O)NCC2CCCCC2)cc1[N+](=O)[O-] | inactive |
| Cn1c(=O)oc2cc(S(=O)(=O)CCC(=O)NCCc3ccc(Cl)cc3)ccc21 | inactive |
| COc1ccc(OC)c(S(=O)(=O)Nc2cccc(-c3ccc4nncn4n3)c2)c1 | inactive |
| COc1ccccc1Nc1nc(N)nc(N)c1S(=O)(=O)c1ccccc1 | inactive |
| O=C(C1Cc2ccccc2CN1C(=O)c1ccco1)N1CCN(c2ccccc2)CC1 (configuration not stated) | inactive |
| COc1ccccc1C(=O)NCCn1cc(SCc2ccccc2Cl)c2ccccc21 | inactive |
| COc1ccc(C2(C)NC(=O)N(CC(=O)c3ccc4c(c3)OCO4)C2=O)cc1 (configuration not stated) | inactive |
| COc1cc2c(cc1OC)C(COc1ccc(F)cc1)N(C(=O)c1ccccc1F)CC2 (configuration not stated) | inactive |
| Cc1nnc(N(Cc2ccco2)C(=O)c2ccno2)s1 | inactive |
| COc1ccc2oc(=O)c(C(=O)N3CCN(c4ccccc4F)CC3)cc2c1 | inactive |
| CC(C)CCN1CCC(C)(NC(=O)c2ccccc2)C1=O (configuration not stated) | inactive |
| CC(=O)c1cccc(NC(=S)N2CCCC2)c1 | inactive |
| CSc1ccc(CCNC(=O)c2ccc3c(c2)nc2n3CCOC2)cc1 | inactive |
| COc1ccccc1-c1cc(C(=O)N2CCCCC2)no1 | 5.36 µM (active) |
| CC1=Nc2cc(C(=O)NCc3ccc(C)cc3)ccc2Sc2ccc(Cl)cc21 | inactive |
| Cc1nnsc1C(=O)Nc1cccc(Cl)c1C | inactive |

| SMILES | Potency |
| --- | --- |
| CCc1ccc(CNC(=O)c2ccc(CS(=O)c3ccc(Br)cc3)o2)cc1 (configuration not stated) | inactive |
| O=C(CCn1c(=O)oc2ccccc21)Nc1ccon1 | inactive |
| COc1ccc(C2/C(=C(/O)c3ccccc3)C(=O)C(=O)N2C)c(OC)c1 (configuration not stated) | inactive |
| COc1cc(SC)ccc1C(=O)Nc1cc(C)ccn1 | 1.35 µM (active) |
| Cc1ccccc1-c1cc(C(=O)NCC2CC2)n(CC2CC(c3cccnc3)=NO2)n1 (configuration not stated) | inactive |
| O=S(=O)(Nc1ccccc1Br)c1cccs1 | inactive |
| O=S(=O)(Nc1ccccc1N1CCOCC1)c1ccc(Cl)s1 | inactive |
| CCS(=O)(=O)N1CCC(n2c(C)nc3cccnc32)CC1 | inactive |
| COc1cccc(/C=N/Nc2ncc(C(F)(F)F)cc2Cl)c1O | inactive |
| COc1cc(C(=O)NCCc2csc3nc(-c4ccccc4C)nn23)cc(OC)c1OC | inactive |
| Cc1nnc(SCc2nc3ccccc3nc2C)s1 | inactive |
| COCc1c(C(=O)OCC(=O)Nc2ccc(OC(F)F)cc2)oc2ccccc12 | inactive |
| O=C(CCc1nc2sc3c(c2c(=O)[nH]1)CCCC3)NCC(=O)Nc1ccccc1Br | inactive |
| CC1CCC(NS(=O)(=O)c2ccc3c(c2)CC(=O)N3)CC1 (configuration not stated) | inactive |
| CCOCCCNc1c(CC)c(C)c(C#N)c2nc3ccccc3n12 | inactive |
| CCc1ccccc1NC(=O)CSc1nc(C)c(C(=O)Nc2ccccc2)c(-c2ccc(Cl)cc2)c1C#N | inactive |
| COc1ccc2[nH]cc(/C=C(/C#N)S(=O)(=O)c3ccccc3)c2c1 | inactive |
| O=C(N/N=C/c1cccc(OC(=O)c2ccc([N+](=O)[O-])cc2)c1)c1cccnc1 | inactive |
| O=C(/C=C/c1cn(CC(O)CN2CCc3ccccc32)c2ccccc12)c1ccc(Br)cc1 (configuration not stated) | inactive |
| CCC(CC)c1nnc(NS(=O)(=O)Cc2ccccc2)s1 | inactive |
| O=C(OCC#CCSc1nnc(-c2ccncc2)o1)c1sc2ccccc2c1Cl | inactive |
| O=[N+]([O-])/C=C/c1ccc2c(ccn2Cc2ccccc2)c1 | 13.5 µM (active) |

| SMILES | Potency |
| --- | --- |
| Cc1ccc(O)c(NC(=O)COc2cc(C)ccc2C)c1 | inactive |
| COc1ccc(CNC(=O)COC(=O)c2c(C)nn(-c3ccccc3)c2C)cc1OC | inactive |
| Cc1cccc(OCC(=O)Nc2ccccc2F)c1 | 21.3 µM (active) |
| CCOC(=O)c1c(NC(=O)/C(C#N)=C/c2ccccc2)sc2c1CCC2 | inactive |
| O=C(CCS(=O)(=O)c1ccccc1)Nc1nc2c(s1)CCCC2 | inactive |
| Nc1cc(C(F)(F)F)ccc1N1CCOCC1 | inactive |
| CCOC(=O)c1c(SCC(=O)Nc2cccc(C)c2C)nc(=O)[nH]c1C | inactive |
| Cc1occc1C(=O)NNC(=S)NCC(C)C | inactive |
| CCc1cccc(NC(=O)CN(c2ccc(C)c(C)c2)S(=O)(=O)c2ccsc2C(=O)OC)c1 | inactive |
| COc1ccccc1N=Cc1c(O)c2ccccc2oc1=O | 1.9 µM (active) |
| O=C(COC(=O)CNC(=O)c1ccccc1F)NCC(F)(F)F | inactive |
| Cc1cccc(Nc2nc(-c3ccccc3)cs2)n1 | 3.79 µM (active) |
| CCCCN(Cc1ccccc1)C(=O)C1CCN(Cc2sccc2C)CC1 | inactive |
| COc1cccc(-c2nc(CS(=O)(=O)CC(=O)N3CCN(c4cc(C)ccc4C)CC3)c(C)o2)c1 | inactive |
| CN(CCO)c1ccc(/C=N/Nc2nncc3ccccc23)cc1 | 0.0757 µM (active) |
| COc1ccc(-c2[nH]nc(-c3ccccc3)c2-c2nc3ccccc3[nH]2)cc1 | inactive |
| CCOC(=O)c1cccc(NC(=O)C(Cc2ccccc2)NS(=O)(=O)c2cccc3nsnc23)c1 (configuration not stated) | inactive |
| O=C(NCCC1=CCCCC1)c1ccc(-n2cncn2)cc1 | 15.1 µM (active) |
| CCOc1cc2[nH]c(=O)n(Cc3ccc(C(=O)NCCN(CC)CC)cc3)c(=O)c2cc1OCC | inactive |
| COc1cccc(/C=N/Nc2cc(C)nc(-c3ccccc3O)n2)c1O | 7.57 µM (active) |
| CN(CC(=O)NCc1ccc2c(c1)OCO2)CC(=O)Nc1ccc(F)c(F)c1F | inactive |
| CCCNC(=O)CCc1c(C)nc2c(c(C)nn2-c2ccc(C)cc2)c1C | inactive |

| SMILES | Potency |
| --- | --- |
| CCOC(=O)c1c(CC(C)C)csc1/N=C/C1=C(O)CCCC1=O | inactive |
| CCOC(=O)C1=C(c2ccccc2)O/C(=C(/C(=O)OC)C(F)(F)F)S1 | inactive |
| O=C(Nc1ccc(N2CCN(C(=O)C3CC3)CC2)cc1)c1cccs1 | inactive |
| COc1cc(Cl)c(C)cc1Nc1nnc(-n2nc(C)cc2C)c2ccccc12 | inactive |
| Cc1nn(-c2ccccc2)c(Cl)c1/C=N/NC(=O)c1nn(C)cc1[N+](=O)[O-] | 10.7 µM (active) |
| CCC(=O)Nc1ccc2c(c1)nc(CCN1CCN(c3ccccn3)CC1)n2C | inactive |
| CC(C)(C)OC(=O)N1CCC(c2c(C(=O)NCc3ccccn3)cnn2-c2ccc(F)cc2)CC1 | inactive |
| O=S(=O)(Cc1nnnn1-c1ccccc1)c1ccccc1 | inactive |
| CC(C)C(=O)Nc1ccc(C(=O)NNC(=O)c2cccs2)cc1 | inactive |
| COCCNS(=O)(=O)c1cc(-c2nn3c(C)nnc3c3ccccc23)ccc1C | inactive |
| CCN(Cc1ccccc1)C(=O)CCS(=O)(=O)c1ccc2c(c1)oc(=O)n2C | inactive |
| O=C(Nc1cccc(S(=O)(=O)Nc2ccc(Cl)cc2)c1)c1ccc2c(c1)OCCO2 | 16.9 µM (active) |
| CCOc1ccc(NC(=O)CCC(=O)N2CC(C)Oc3ccc(C)cc32)cc1 (configuration not stated) | inactive |
| COC(=O)c1cc(NC(=O)c2cnc(SC)nc2-c2ccccc2)cc(C(=O)OC)c1 | inactive |
| CN(C)c1ccc(/C=C/C(=O)c2ccc(O)cc2)cc1[N+](=O)[O-] | 12 µM (active) |
| CC(=O)Nc1cc(C(=O)NCc2ccc(F)cc2)ccc1Sc1ccc(F)cc1 | inactive |
| c1ccc(-c2noc(-c3cccs3)n2)nc1 | 3.01 µM (active) |
| Cc1ccc(SCCC(=O)NC(C(C)C)C(C)C)cc1 | inactive |
| Cc1ccsc1C(=O)NCCc1ccco1 | 21.3 µM (active) |
| COc1ccc(C(=O)OC(C)C(=O)NC2CCCC2)cc1S(=O)(=O)N1CCOCC1 (configuration not stated) | inactive |
| Oc1c(CN2CCCC2)cc(COCc2ccccc2)c2cccnc12 | inactive |
| CC(=O)c1cccc(NC(=O)C2CCN(C(=O)c3ccccc3Cl)CC2)c1 | inactive |

| SMILES | Potency |
| --- | --- |
| CCC(C)(C)NC(=O)CN(Cc1cccs1)C(=O)CNS(=O)(=O)c1ccc(F)cc1 | inactive |
| CCN(CC)S(=O)(=O)c1ccc(C)c(NC(=O)COc2ccc(Br)cc2Cl)c1 | inactive |
| Cc1ccccc1C(=O)Nc1cc(C)c(O)c(-c2nc3ccccc3o2)c1 | inactive |
| Cn1nc(-c2ccccc2)c2cc([N+](=O)[O-])ccc21 | inactive |
| COc1ccc2[nH]c(C(=O)N3CCN(C)CC3)c(C)c2c1 | inactive |
| CC1CCCC(NC(=O)c2cc(S(=O)(=O)N3CCCCC3)ccc2Cl)C1C (configuration not stated) | inactive |
| CCN1CCN(c2ncnc3c2cnn3-c2ccc(C)c(C)c2)CC1 | 9.53 µM (active) |
| Oc1ccc(/C=N/Nc2nc(-c3ccccc3F)nc3ccccc23)c(O)c1 | 10.7 µM (active) |
| CC(=O)NS(=O)(=O)c1ccccc1 | inactive |
| Cc1ccc(-n2ncc3c(NCCCn4ccnc4)ncnc32)cc1Cl | 12 µM (active) |
| CC(=O)Nc1ccc(/C=C/C(=O)c2ccccc2)cc1 | 1.35 µM (active) |
| CC(C)(C)OC(=O)NCCCCCNC(=O)c1nc[nH]c1C(=O)NCc1ccccc1 | inactive |
| Cc1ccc(C)c(NC(=O)CCC(=O)NNC(=O)c2cccs2)c1 | inactive |
| O=C(CSC(=S)N1CCCCC1)c1c(F)cccc1F | 2.13 µM (active) |
| Cc1cc(C)cc(NC(=O)Cn2nc(N3CCN(c4ccccc4)CC3)ccc2=O)c1 | inactive |
| CCCC(=O)Nc1cccc(-c2cn3ccsc3n2)c1 | 21.3 µM (active) |
| Cc1ccc(C)c(C(C)NC(=O)C2CCCO2)c1 (configuration not stated) | inactive |
| Cc1ccc(NC(=S)N2CCN(c3ncccn3)CC2)cc1C | inactive |
| Cc1nc(-c2ccc(Cl)cc2)sc1C1(C)CC(c2ccccc2F)=NO1 (configuration not stated) | 19 µM (active) |
